Compound activity (PubChem BioAssay)
Tau filament bind: binds recombinant human tau filaments | recombinant tau filaments, thioflavin S fluorescence, 15 h; filaments grown with octadecylsulfate alongside compound | 71,000 compounds, 2% hits | P10636 | Potency, µM (highest dose often 57.1 µM), inactives show at the highest dose activity change, negative = inhibition;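 note: potency is the fitted concentration of half-maximal effect; % is set by controls: 0 for no effect and ±100 for the full control effect; actives lower thioflavin S fluorescence by blocking filaments or displacing dye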
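Read-out: ThS fluorescence, 450 nm excitation/510 nm emission; lower signal marks blocked filament formation or displaced dye. Tau at 1 uM with 30 uM ODS, 10 uM ThS, 5 mM DTT, 100 mM NaCl, 10 mM HEPES pH 7.4; 15 h, 37 C.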
YjeE inh: YjeE (TsaE) inhibition, E. coli. purified YjeE enzyme, qHTS inhibition assay. P0AF67. 71,000 compounds, 0.05% hits. Potency, µM
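Fluorescence polarization of a BODIPY Texas Red–ADP probe (2 uM) bound to purified YjeE (10 uM) was read after 15 min room-temperature incubation with compounds. Loss of polarization marks inhibitors; ADP serves as titrated control.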
BRCT PPI red: BRCT-phosphoprotein interaction inhibition (red fluorophore). BRCT-phosphopeptide binding, red fluorescence polarization. Potency, µM (titrated, usually from 76.9 µM), for the others: at the top dose activity change, negative = inhibition, usual class: inhibitors. 75,000 compounds, 0.03% hits. AID 892; note: % is set by controls: 0 for no effect and ±100 for the full control effect
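Fluorescence polarization: 100 nM His-tagged BRCA1 BRCT with 100 nM TAMRA-labelled phospho-BACH1 decapeptide, phosphate buffer pH 7.3 with 150 mM NaCl, DTT, 0.01% Tween 20; 12 min RT. Binding inhibition seen as FP decrease.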
15-hLO inh: 15-hLO (ALOX15) enzyme inhibition | P16050 | purified 15hLO-1, xylenol orange hydroperoxide absorbance | 74,000 compounds, 1.4% hits | AID 887 | Potency, µM (series often up to 57.1 µM), without a hit: at the highest dose activity change, negative = inhibition, usual class: inhibitors; note: potency is the fitted concentration of half-maximal effect; % is set by controls: 0 for no effect and ±100 for the full control effect; nearly all actives have a fitted effect of over 55% in size
Target sequence (P16050 whole entry, looked up): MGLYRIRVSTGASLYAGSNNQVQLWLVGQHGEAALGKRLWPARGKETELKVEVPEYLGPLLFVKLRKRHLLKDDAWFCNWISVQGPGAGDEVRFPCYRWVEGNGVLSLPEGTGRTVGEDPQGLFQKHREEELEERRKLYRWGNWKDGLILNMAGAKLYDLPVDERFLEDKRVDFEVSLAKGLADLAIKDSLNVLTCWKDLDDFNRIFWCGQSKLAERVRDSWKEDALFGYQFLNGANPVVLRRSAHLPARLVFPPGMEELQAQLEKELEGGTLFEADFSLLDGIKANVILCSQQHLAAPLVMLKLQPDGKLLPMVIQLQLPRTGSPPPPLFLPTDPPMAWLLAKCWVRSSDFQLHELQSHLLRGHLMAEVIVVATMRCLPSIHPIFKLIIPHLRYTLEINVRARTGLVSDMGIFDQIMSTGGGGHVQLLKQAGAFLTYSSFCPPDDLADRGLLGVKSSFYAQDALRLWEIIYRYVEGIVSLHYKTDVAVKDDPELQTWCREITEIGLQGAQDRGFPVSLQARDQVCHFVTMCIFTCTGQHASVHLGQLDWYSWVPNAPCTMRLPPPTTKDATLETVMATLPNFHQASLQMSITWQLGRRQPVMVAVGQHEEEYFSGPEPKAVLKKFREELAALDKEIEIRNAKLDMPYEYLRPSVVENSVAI
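Inhibition is scored from a chromogenic endpoint. After 15 min enzyme-compound contact, arachidonic acid (50 uM final) reacts 6 min with 40 nM 15hLO-1 at room temperature, then Fe-XO reagent is added for 30 min and absorbance ratio recorded.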
BRCT PPI green: inhibitors of human BRCA1 BRCT-phosphoprotein interaction (green fluorophore); 75,000 compounds, 0.05% hits; AID 875; BRCA1 BRCT-phosphopeptide binding, green fluorescence polarization; P38398; Potency, µM (series often up to 76.9 µM), for the others: at the top dose activity change, negative = inhibition, hits mostly inhibitors;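 note: potency is the fitted concentration of half-maximal effect; plate controls were peptide without protein for full effect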
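Compounds were incubated for 12 min at room temperature with a complex of 100 nM fluorescein-tagged pBACH1 decapeptide and 250 nM His-tagged BRCT protein. Buffer was phosphate pH 7.3 with EDTA, DTT and Tween 20. Disruption of binding lowers the polarization signal.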
DNA Pol III inh: blocks replication by bacterial DNA polymerase III holoenzyme | reconstituted DNA polymerase III holoenzyme replication, biochemical | Potency, µM (titrated, usually from 57.1 µM), for the others: top-dose activity change, negative = inhibition | 71,000 compounds, 0.25% hits; note: potency is the fitted concentration of half-maximal effect; % is set by controls: 0 for no effect and ±100 for the full control effect
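Reconstituted *E. coli* holoenzyme (0.35 nM Pol III, 1 nM beta, 154 nM SSB, 2 nM primase) was preincubated with compound for 15 min at RT. Synthesis on 1.4 nM ssM13Gori ran 35 min, then was stopped with PicoGreen/EDTA and read as dsDNA fluorescence.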
* = called active by the depositor; i = inactive; ? = inconclusive; · = no result shown; [ ] = another dose, or the depositor's remark. Most compounds without a hit are left out; they make up all but 3.1% or so of the library. Calls come from the whole dose curve; as a rule, active = well fitted curve in the direction sought with a large enough effect; inconclusive = small, poorly fitted or top-dose-only effect, or another doubt; inactive = no such curve, though single readings can be large; an effect the other way counts as inactive or inconclusive.

SMILES	Tau filament bind	YjeE inh	BRCT PPI red	15-hLO inh	BRCT PPI green	DNA Pol III inh
CCCc1cc(=O)oc2cc(C)c(CN3CCCC3)c(O)c12	13µM*	i	-7%	13µM*	-2%	-18%
CC1(C)S[C@@H]2[C@H](NC(=O)[C@@H](N)c3ccc(O)cc3)C(=O)N2[C@H]1C(=O)O	4%[25.6 µM]	i	1%[34.4 µM]	4%[25.6 µM]	-1%[34.4 µM]	-1%[25.6 µM]
Cc1ccccc1CNc1ncnc2c1ncn2[C@@H]1O[C@@H](CO)[C@H](O)[C@@H]1O	29%	i	1%	6%	-2%	0%
c1coc(-c2nc3ccccc3nc2-c2ccco2)c1	13µM*	i	-3%	25µM*	-3%	25µM*
COC1CC(O[C@H]2/C(C)=C/CC3CC(C[C@]4(CCC(C)C(C5CCCCC5)O4)O3)OC(=O)[C@H]3C=C(C)/C(=N/O)C4OC/C(=C\C=C\[C@@H]2C)[C@@]43O)OC(C)C1O (stereo partly drawn)	·	·	0%	-2%	5%[3.08 µM]	·
COc1cccc(Cn2c(=O)cnc3cnc(OCc4ccccc4)nc32)c1	?	i	-1%	-11%	0%	-7%
CN(Cc1ccco1)c1nc(-c2ccccc2Cl)nc2ccccc12	-2%	i	2%	3%	-2%	-2%
COc1ccc(NC(=O)Cc2cccs2)c(OC)c1	3.2µM*	i	1%	-30%[11.4 µM]	-1%	-5%[11.4 µM]
Cn1cccc1C(=O)N1CCC2(CCCN(c3ncccn3)C2)CC1	-14%	i	-2%	-10%	2%	-4%
CSc1ccc2c(c1)N(CCCN(C)C)c1ccccc1S2	3.2µM*	i	0%[15.4 µM]	-9%[11.4 µM]	1%[15.4 µM]	-10%[11.4 µM]
COc1ccc(S(=O)(=O)Nc2c(C(=O)O)[nH]c3ccccc23)c(OC)c1	-9%	i	1%	-2%	-1%	-1%
CCCCCCCCCCCCC/C=C\[C@@H](O)[C@@H](N)CO	32µM*	i	2%	40%	-4%	-3%
O=C1CC2(CCCC2)CC(=O)N1CCNC[C@H]1COc2ccccc2O1	32µM*	i	0%	-4%[25.6 µM]	-2%	-5%
COc1cccc(OC)c1/C(O)=C(\C#N)c1nc2ccccc2[nH]1	9%	i	1%	-1%	0%	-2%
Cc1noc(C)c1C(=O)N1CCC[C@@]2(CCN(C(=O)NC(C)C)C2)C1	13%	i	1%	2%	-4%	-5%
COc1ccccc1-c1nc(N(C)C)c2ccccc2n1	16µM*	i	-1%	?	-2%	-13%
CCOC(=O)c1oc2ccccc2c1CSc1nnc(-c2ccco2)o1	5%	i	0%	-7%	3%	-1%
CC(=O)NCCNc1ncnc2ccc(-c3ccc4c(c3)OCO4)cc12	-6%	i	-1%	4%	-2%	-9%
COc1ccc(/C=C/C(=O)c2ccc(O)cc2O)cc1OC	·	·	1%	16µM*	0%[3.08 µM]	·
C[C@@]12CC(=O)[C@@H]3[C@@H](CCC4=CC(=O)CC[C@]43C)[C@@H]1CC=C2CC(=O)O	3%[11.4 µM]	i	0%[15.4 µM]	-8%[11.4 µM]	-2%[15.4 µM]	-10%[11.4 µM]
C[C@H]1[C@H](O)[C@@H](C)C=CC=CC=CC=CC=CC=CC=C[C@H](O[C@@H]2O[C@@H](C)[C@H](O)[C@@H](N)[C@@H]2O)C[C@@H]2O[C@](O)(C[C@@H](O)C[C@@H](O)[C@@H](O)CC[C@@H](O)C[C@@H](O)CC(=O)O[C@H]1C)C[C@H](O)[C@H]2C(=O)O	-1%[11.4 µM]	i	0%[15.4 µM]	2µM*	11%[15.4 µM]	0%[11.4 µM]
CCOC(=O)C1=C(C)NC(C)=C(C(=O)OCC)C1	-4%	i	0%	10µM*	0%	-5%
Oc1cccc(C(=S)N2CCN(Cc3ccccc3)CC2)c1	-3%	i	-2%	13µM*	-2%	-1%
Cc1ccc(-n2nc3ccc(N)cc3n2)cc1	13µM*	i	-1%	-19%	-1%	-3%
CC1=C(\C=C/C(C)=C/C=C\C(C)=C\CO)C(C)(C)CCC1	?	i	·	·	·	-2%
SMILES	Tau filament bind	YjeE inh	BRCT PPI red	15-hLO inh	BRCT PPI green	DNA Pol III inh
C=CCn1c(N)c(C(=O)Nc2ccccc2OC)sc1=S	-2%	i	-1%	-4%	1%	6%
O=C1N=c2ccccc2=C1c1sc(=S)n(CC2CCCO2)c1O (stereo not drawn)	-11%	i	0%	-5%	-2%	-9%
CC(C)CCCC(C)C1CCC2C3CC[C@H]4CC(=O)CC[C@@]4(C)C3CC[C@@]12C (stereo partly drawn)	·	·	1%	-5%	-1%	·
COc1ccccc1CNc1nc(-c2ccc(N(C)C)cc2)nc2ccccc12	i	i	-3%	20µM*	0%	-1%
Cn1cccc1C(=O)OCC(=O)Nc1cc(C(C)(C)C)nn1-c1ccccc1	-10%	i	-2%	-3%	2%	-1%
C[C@@H](Cc1ccccc1)Nc1ncnc2c1ncn2[C@@H]1O[C@@H](CO)[C@H](O)[C@@H]1O	-9%	i	-1%	-23%	-4%	-11%
Nc1ccccc1C(=O)C[C@@H](N)C(=O)O	40µM*	i	·	·	·	3%
Cc1noc(C)c1-c1nc(Nc2ccc(F)cc2)c2ccccc2n1	-16%	i	-1%	16µM*	-6%	-7%
COc1cc(OC)cc(C(=O)NCCN2CCOCC2)c1	-5%	i	1%	10µM*	-1%	-1%
O=c1cnc2cnc(Oc3cccc(Cl)c3)nc2n1CCc1ccccc1	25µM*	i	0%	-11%	1%	-6%
O=C1NC(c2ccccn2)Nc2sc3c(c21)CCC3 (stereo not drawn)	21%	i	0%	14%	0%	-1%
CCC(=O)/C=C/C1C(C)=CCCC1(C)C (stereo not drawn)	-4%	i	1%	25µM*	-1%	6%
c1csc(CNc2ccnc(-c3ccoc3)n2)c1	-5%	i	-4%	20µM*	8%	-9%
COc1ccc(CNc2ncncc2-c2ccc(N(C)C)cc2)c(OC)c1	?	i	-1%	20µM*	-1%	8%
c1coc(C2Nc3cccc4cccc(c34)N2)c1	6.3µM*	i	?	1.6µM*	?	4µM*
CC(=O)c1sc2nc(-c3cccs3)cc(C(F)(F)F)c2c1N	127%	i	-1%	-29%	42%	2%
Cc1ccc(N=Nc2c(O)c(S(=O)(=O)O)cc3cc(S(=O)(=O)O)ccc23)c(C)c1	-9%[11.4 µM]	i	0%[15.4 µM]	6%[11.4 µM]	-2%[15.4 µM]	-15%[11.4 µM]
CC1=C(C(=O)O)N2C(=O)[C@@H](NC(=O)[C@@H](N)c3ccc(O)cc3)[C@@H]2SC1	7%[25.6 µM]	i	0%[34.4 µM]	8%[25.6 µM]	-1%[34.4 µM]	1%[25.6 µM]
Nc1ccn([C@H]2CC[C@H](CO)O2)c(=O)n1	-1%	i	·	·	·	-4%
COc1ccccc1CN1CCC2(CC1)CCN(C(=O)c1cc(C(F)(F)F)cc(C(F)(F)F)c1)CC2	-20%	i	0%	3%	-1%	-6%
CCN(CC)S(=O)(=O)c1cccc(-c2nnc(SCC(=O)c3cc(C)n(C)c3C)o2)c1	-4%	i	0%	5%	1%	-3%
CCc1ccc(CNc2ccc(N3CCN(C(C)=O)CC3)cc2)cc1	13µM*	i	0%	16µM*	-8%	5%
